# Data from the supplement of paper PMC8728848.
# Many of the other results were omitted from the sample, so the strongest signals are more common in it than they were.
# Tests used:
# Assay in all cases: glycan array binding signal (z-score within array); higher = stronger binding
# Settings in all cases: glycan notation: IUPAC condensed, linker removed; mutation: Y228A
# [1] = biological target: Gal(b1-4)GlcNAc(b1-6)Gal(b1-4)GlcNAc
# Method in brief: (§1)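 Glycan array data came from 3228 arrays in the Consortium for Functional Glycomics database, and only arrays with an available protein sequence were kept. Glycan names were put into IUPAC-condensed notation, and columns mapping to the same glycan were averaged. The binding signal is a within-array Z-score, averaged across arrays of one protein sequence run at different concentrations or buffers and across linkers. A negative Z-score can be read as non-binding.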
# [2] = biological target: Gal(b1-4)GlcNAc(b1-6)[Gal(b1-4)GlcNAc(b1-3)]GalNAc
# Method in brief: as §1
# [3] = biological target: Gal3S(b1-3)GalNAc
# Method in brief: as §1
# [4] = biological target: Gal3S4S(b1-4)GlcNAc
# Method in brief: as §1
# [5] = biological target: Gal4S6S(b1-4)GlcNAc
# Method in brief: as §1
# [6] = biological target: Gal6S(b1-3)GlcNAc6S
# Method in brief: as §1
# [7] = biological target: Gal6S(b1-4)Glc6S
# Method in brief: as §1
# [8] = biological target: GalNAc(b1-3)Gal(a1-4)Gal(b1-4)GlcNAc
# Method in brief: as §1
# [9] = biological target: GalNAc3S(b1-4)GlcNAc
# Method in brief: as §1
# [10] = biological target: Glc(b1-4)Glc
# Method in brief: as §1
# [11] = biological target: GlcA3S(b1-3)Gal(b1-4)GlcNAc(b1-2)Man
# Method in brief: as §1
# [12] = biological target: GlcNAc(b1-2)[GlcNAc(b1-6)]Man(a1-6)[GlcNAc(b1-2)Man(a1-3)]Man(b1-4)GlcNAc(b1-4)[Fuc(a1-6)]GlcNAc
# Method in brief: as §1
# [13] = biological target: GlcNAc(b1-3)Gal(b1-4)GlcNAc(b1-3)Gal(b1-4)GlcNAc(b1-3)Gal(b1-4)GlcNAc(b1-2)Man(a1-3)[GlcNAc(b1-3)Gal(b1-4)GlcNAc(b1-3)Gal(b1-4)GlcNAc(b1-3)Gal(b1-4)GlcNAc(b1-2)Man(a1-6)]Man(b1-4)GlcNAc(b1-4)[Fuc(a1-6)]GlcNAc
# Method in brief: as §1
# [14] = biological target: GlcNAc(b1-3)[GlcNAc(b1-6)]Gal(b1-4)GlcNAc
# Method in brief: as §1
# [15] = biological target: GlcNAc(b1-3)[GlcNAc(b1-6)]GalNAc
# Method in brief: as §1
# [16] = biological target: Man(a1-2)Man(a1-2)Man(a1-6)[Man(a1-3)]Man
# Method in brief: as §1
# [17] = biological target: Man(a1-3)[Man(a1-6)]Man(a1-6)[Man(a1-3)]Man
# Method in brief: as §1
# [18] = biological target: Neu5Ac(a2-3)Gal(b1-3)GlcNAc(b1-3)Gal(b1-3)GlcNAc
# Method in brief: as §1
# [19] = biological target: Neu5Ac(a2-3)Gal(b1-3)[Neu5Ac(a2-6)]GlcNAc(b1-3)[Fuc(a1-3)[Gal(b1-4)]GlcNAc(b1-6)]Gal(b1-4)Glc
# Method in brief: as §1
# [20] = biological target: Neu5Ac(a2-3)Gal(b1-4)GlcNAc(b1-2)Man(a1-3)[Neu5Ac(a2-6)Gal(b1-4)GlcNAc(b1-2)Man(a1-6)]Man(b1-4)GlcNAc(b1-4)GlcNAc
# Method in brief: as §1
# [21] = biological target: Neu5Ac(a2-3)Gal(b1-4)GlcNAc(b1-3)Gal
# Method in brief: as §1
# [22] = biological target: Neu5Ac(a2-3)Gal(b1-4)[Fuc(a1-3)]GlcNAc
# Method in brief: as §1
# [23] = biological target: Neu5Ac(a2-6)Gal(b1-4)GlcNAc(b1-3)Gal(b1-4)GlcNAc(b1-3)Gal(b1-4)GlcNAc
# Method in brief: as §1
# [24] = biological target: Neu5Gc(a2-3)Gal(b1-3)GlcNAc
# Method in brief: as §1
# [25] = biological target: Neu5Gc(a2-3)Gal(b1-3)[Fuc(a1-4)]GlcNAc
# Method in brief: as §1
binder,measurement,setting,value
"Epa1-NP-mutant-Y228A (Candida glabrata), Q6VBJ0 (protein) MILNPALFLNKCVCIYTTLILLLLTNGGYATSSNDISLASKDPTTFPLGCSPDITTPKKGLSMELYSYDFRKKGSYPCWDAAYLDPNYPRTGYKSHRLLAKVDGVTGNINFYYHATKGCTPQLGHLPASYNYPKPLTMTNFTMLLYGYFRPKVTGFHTFTISADDLLFVNFGAGNAFDCCRRDSSADHFGNYQAYAIWGSKTAKDELTVHLDAGVYYPIRLFYNNREADGALSFTFKTESNENTVSDFSEYFFSLDDTEEGCPGLISYDSSCASVKTSKIIGIDYHTETPNENLVPITKTIYHLGIPCTGTTTTPLCGSGFYDPLANKCVTINTSSTSSVTKTTSHTTSKEVSFHSSISSQKTLIPKSIPSPYGPIKSQSIPTEMETSSEISSSEYAFSDVISTPSHSPYTKKHSSLNSSSYTSTVIHSLTSYSISQGIFSTSLSEQNITSKSSTDKFSTATSMSNNITQSSIIISQFSTNNENYTTTSMHTSSDKISTETLNNSISTTTSILFSNSSTILKNNTTIISSDKDTHYHPVNPTIVCSTNKTEIICASITQPSISNSNNHWSSSVLKFNSTTVRSTLPSSAGSNETSINVPFSSSTESNTSTSSTSTSNSKMVRSTLPSSAGSNETSISVPFSSSTESNTSTSSTSTSNSKMVRSTLPSSAGSNETSINVPFSSSTESNTSTSSTSTSNSKTVRSTPFSSAGIIMTSLSQRNNKSASSYASSNSKCYNTADSCRKVHSTPSYLLTSSYTSEGVDYDCSLVSTKLKINDTNCVNNKHTTKSCLKTSVTTTIPTLEIKTARKSSSNTIGLHSYPTSSPNKSISSAPIIGYISSFKTIKTASPSYQTSDLTTITTITSLNNPGSTAVENTHESNDKSRKTSSNDISSKHSVIKETKDAVESSNKSHQTNTLKCSSIIIASSSHNSYESLGGTTLTLTLSKVYSPQNNDTLPFLEISEVNPSRTVLPESSKMMQYLTSTEERNKTARNTIATNIVSISTFHFEGEGNAIRMGYTQLLLMLIGIIVMNIGT",glycan array binding signal (z-score),[1],2.72
same,glycan array binding signal (z-score),[2],0.637
same,glycan array binding signal (z-score),[3],-0.153
same,glycan array binding signal (z-score),[4],-0.259
same,glycan array binding signal (z-score),[5],-0.16
same,glycan array binding signal (z-score),[6],5.91
same,glycan array binding signal (z-score),[7],4.82
same,glycan array binding signal (z-score),[8],-0.145
same,glycan array binding signal (z-score),[9],-0.321
same,glycan array binding signal (z-score),[10],-0.246
same,glycan array binding signal (z-score),[11],-0.24
same,glycan array binding signal (z-score),[12],0.217
same,glycan array binding signal (z-score),[13],-0.139
same,glycan array binding signal (z-score),[14],-0.235
same,glycan array binding signal (z-score),[15],-0.277
same,glycan array binding signal (z-score),[16],-0.127
same,glycan array binding signal (z-score),[17],-0.287
same,glycan array binding signal (z-score),[18],-0.295
same,glycan array binding signal (z-score),[19],-0.172
same,glycan array binding signal (z-score),[20],-0.237
same,glycan array binding signal (z-score),[21],-0.11
same,glycan array binding signal (z-score),[22],-0.209
same,glycan array binding signal (z-score),[23],-0.307
same,glycan array binding signal (z-score),[24],-0.069
same,glycan array binding signal (z-score),[25],-0.119
